Experimental data: PubChem BioAssay (NCATS)
Several values for one entry are separate records, joined by “and”; a condition that tells them apart may be missing. Identical values can stand only once. Inconclusive results are not listed. More than one record can exist for a structure, and the calls need not agree. Activity calls are given as the source filed them. The call rests on the fitted dose curve; in most records, active means well fitted inhibition curve with a large enough effect; inconclusive means small, poorly fitted or top-dose-only effect; inactive means no such curve, though single readings can be large or run the other way.

What follows are compounds tested against Cytochrome P450 2D6 (Homo sapiens) (UniProt P10635) (assay: qHTS Assay for Inhibitors and Substrates of Cytochrome P450 2D6 (AID 891; further: nearly all actives have a fitted effect of over 60% in size)). Conditions: recombinant CYP2D6, luciferin-ME EGE luminescence; series mostly up to 57.1 µM; activity change, negative = inhibition: at the top concentration.
Chain of Cytochrome P450 2D6 (Homo sapiens) (P10635 whole entry, looked up): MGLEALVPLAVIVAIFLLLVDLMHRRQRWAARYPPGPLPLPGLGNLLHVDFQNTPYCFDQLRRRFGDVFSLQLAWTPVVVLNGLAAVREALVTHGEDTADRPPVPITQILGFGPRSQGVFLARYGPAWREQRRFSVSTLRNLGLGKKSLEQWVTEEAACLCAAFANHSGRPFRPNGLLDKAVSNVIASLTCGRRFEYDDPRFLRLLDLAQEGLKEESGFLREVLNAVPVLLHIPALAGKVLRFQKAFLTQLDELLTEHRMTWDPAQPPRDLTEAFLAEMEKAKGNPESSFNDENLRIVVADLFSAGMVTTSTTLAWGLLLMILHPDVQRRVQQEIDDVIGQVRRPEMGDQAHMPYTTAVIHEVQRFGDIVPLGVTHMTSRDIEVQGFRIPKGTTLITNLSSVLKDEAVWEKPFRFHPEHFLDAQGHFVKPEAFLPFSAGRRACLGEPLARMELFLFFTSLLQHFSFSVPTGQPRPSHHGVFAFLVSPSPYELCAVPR
Description: NIH Molecular Libraries Screening Centers Network [MLSCN]
NIH Chemical Genomics Center [NCGC]
The P450 gene superfamily is involved in the metabolism and clearance of xenobiotics. This assay used human CYP2D6 to measure the demethylation of ethylene glycol ester of luciferin 6' methyl ether (Luciferin-ME EGE; […]) to luciferin. The luciferin is then measured by luminescence after the addition of a luciferase detection reagent. Luciferin-ME EGE concentration in the assay was equal to its Km for CYP2D6. Inhibitors and some substrates limit the production of luciferin, and decrease measured luminescence.
NCGC Assay Protocol Summary:
Two uL of enzyme and substrate mix (final concentrations: 5nM CYP2D6, 30uM Luciferin-ME EGE, 100mM KPO4) were dispensed into a white, solid bottom 1536-well microtiter plate. 23nL of compound was transferred by a pin tool. The plate was incubated at room temperature for 10 min. Two uL of an NADPH regeneration solution (Promega supplied reagent) was dispensed and the reaction was allowed to continue for 60 min at room temperature. Then the reaction was stopped by reconstituted luciferin detection buffer. After another 20 min of incubation the plate was read on the ViewLux (Perkin Elmer) at 60 sec exposure and 2x2 binning. This protocol was carried out with Promega-Glo reagents and further information can be found at http://www.promega.com/tbs/tb325/tb325.pdf. Data were normalized to the to AC100 inhibition (1.43 uM quinidine).
Keywords: P450, CYP2D6, Luciferase, MLSMR, MLSCN, NIH Roadmap, qHTS, NCGC
On the % scale 0 is the no-effect control and ±100 the full control effect; potency means the concentration at half of the fitted maximal effect.

SMILES | Potency | activity change, negative = inhibition | outcome
CN1CCC(=C2c3ccccc3CC(=O)c3sccc32)CC1 | 7.94 µM (active) and 3.16 µM (active) and 5.01 µM (active) |  | 
O=c1[nH]cc(F)c(=O)[nH]1 |  | 7.7% (inactive) | 
Cc1cc(C(C)(C)C)cc(C)c1CC1=NCCN1 | 3.98 µM (active) |  | 
CCC1(c2ccccc2)C(=O)NCNC1=O |  | 1.45% (inactive) | 
COc1cc2nc(N3CCN(C(=O)c4ccco4)CC3)nc(N)c2cc1OC |  | -6.57% (inactive) | 
COC(=O)Nc1nc2ccc(C(=O)c3cccs3)cc2[nH]1 |  | -5.39% (inactive) | 
OCCN(CCO)c1nc(N2CCCCC2)c2nc(N(CCO)CCO)nc(N3CCCCC3)c2n1 | 12.6 µM (active) and 10 µM (active) |  | inactive
CCOC(=O)c1ncn2c1CN(C)C(=O)c1cc(F)ccc1-2 |  | 22.5% (inactive) | 
CS(=O)(=O)Nc1ccc([N+](=O)[O-])cc1Oc1ccccc1 |  | 1.4% (inactive) | 
CN1CCC(=C2c3ccccc3C=Cc3ccccc32)CC1 | 2.51 µM (active) and 3.98 µM (active) |  | 
Clc1ccccc1C(c1ccccc1)(c1ccccc1)n1ccnc1 | 10 µM (active) |  | 
N[C@@H](Cc1c[nH]c2ccc(O)cc12)C(=O)O |  | 0.528% (inactive) | 
O=c1c(O)c(-c2ccc(O)c(O)c2)oc2cc(O)cc(O)c12 |  | 7.44% (inactive) | 
CN1C(C(=O)Nc2ccccn2)=C(O)c2ccccc2S1(=O)=O |  | 1.82% (inactive) | 
CC(C)C(=O)Nc1ccc([N+](=O)[O-])c(C(F)(F)F)c1 |  | 0.0593% (inactive) | 
Nc1nnc(-c2cccc(Cl)c2Cl)c(N)n1 | inactive and 6.31 µM (active) |  | 
NC(=O)OCC(COC(N)=O)c1ccccc1 | inactive and 794 nM (active) |  | 
CN1CCN(CCCN2c3ccccc3Sc3ccc(Cl)cc32)CC1 | 398 nM (active) and 794 nM (active) |  | 
O=C1N(c2ccccc2)c2ccccc2C1(Cc1ccncc1)Cc1ccncc1 |  | -13.2% (inactive) | 
COc1ccc2c(c1)c(CC(=O)O)c(C)n2C(=O)c1ccc(Cl)cc1 |  | 3.44% (inactive) | 
Cc1cc(C(C)(C)C)c(O)c(C)c1CC1=NCCN1 | 3.98 µM (active) and 39.8 nM (active) |  | 
O=c1c(-c2ccc(O)cc2)coc2cc(O)cc(O)c12 | inactive |  | 
Cn1c(=O)c2c(ncn2C)n(C)c1=O | inactive |  | 
CN(C)CCC=C1c2ccccc2C=Cc2ccccc21 | 6.31 µM (active) |  | 
Nc1c2c(nc3ccccc13)CCCC2 | 5.01 µM (active) |  | 
